Structures are written as SMILES. Out of some 69,000 compounds screened, about 8,600 (12%) showed an effect of 50% or more. The entries come from a sample that favours strong results as a whole.

The values that follow come from ChEMBL document CHEMBL4513216, “Probing the Open Global Health Chemical Diversity Library for Multistage-Active Starting Points for Next-Generation Antimalarials” (ACS Infect Dis, 2020).

This experiment concerns Plasmodium berghei. Description: Screen against P. berghei liver stage (PbLuc), transformed with Luciferase, at 10uM. Format: functional, HepG2. Conditions: tested at 10 uM.
For `Cc1cc(C(=O)N2CCCC(C(=O)c3cccs3)C2)c(=O)[nH]c1C` (stereo not given), the INHIBITION is reported as 33.3%.
Then `Cc1nn(C)c(N(C)C)c1CNCc1nnc2n1CCCCC2`, with -7.94%; and `c1ccc(NC[C@@H]2CCC[C@@H]3CN(Cc4csnn4)C[C@@H]32)nc1`, with 15.9%.
Regarding `O=C(Cn1c(=O)oc2ccccc21)NCC1(O)CCc2ccccc21` (stereo not given), the INHIBITION is -27.3%.
Then `CC(C)C1CN(c2ncccn2)CCC(=O)N1CC1CC1` (stereo not given), with 9.63%; and `Clc1ccc(OCCCN2CCOC(Cn3cncn3)C2)cc1` (stereo not given), with 66.2%.
For the molecule `O=C(c1cncnc1)N1Cc2ccccc2OC2(CCOCC2)C1`, the INHIBITION came out at -33.4%.
As for `O=C(c1cc2cccc(F)c2[nH]1)N1C[C@@H](O)[C@H](N2CCOCC2)C1`, the INHIBITION is given as -9.08%.
Take `Cc1cnn(CCNCc2nc(-c3ccccn3)no2)c1`: the INHIBITION is reported as -50.5%.
Take `Cc1cnn(C2CN(Cc3nc(-c4ccco4)no3)C2)c1`: the INHIBITION was -0.847%.
Then `O=C(Nc1nccs1)C1CCCN1Cc1ccccn1` (stereo not given), with 87.6%.
On to `c1ccc(N2CCOC3(CCCN(c4ncccn4)C3)C2)nc1` (stereo not given), for which the INHIBITION was determined as 76.5%.
With `c1cnc(N2CCOCC3(CN(Cc4ccsc4)CCO3)C2)nc1` (stereo not given), the INHIBITION is given as -47.5%.
As for `CC(NC(=O)NCC1(c2ccc(F)cc2)CC1)c1nncn1C` (stereo not given), the INHIBITION was 31.9%.
With `CC1(C)C(C(=O)NCCC2CN(Cc3c[nH]cn3)CCO2)C1(C)C` (stereo not given), the INHIBITION is given as 55.5%.
In the case of `Cc1csc(CCNC(=O)C2CCN(CC(N)=O)CC2)n1` it was -23.5%; in that of `Cc1occc(=O)c1OCC(=O)N1CCc2ccccc2C1`, -8.04%; in that of `CCc1nc(CC(=O)N2CCn3c(C)nnc3C2)cs1`, 27.45%.
As to `CC(CNC(=O)c1cnc[nH]1)Oc1ccc(Cl)cc1` (stereo not given), the INHIBITION stood at 20.9%.
In the case of `CCOCC1CN(Cc2ccc(F)cc2)Cc2nn(CC3CC3)cc21` (stereo not given), the INHIBITION came out at 5.96%.
In the case of `CC(=O)N1CCC2(CC1)COCCN2Cc1ccc(F)cc1` it was 34.7%.
Regarding `CCOc1ccccc1-n1c(C2CCC2)n[nH]c1=O`, the INHIBITION is listed as -27.5%.
In the case of `CC[C@H]1N(CC2CCOCC2)CCC[C@]12CCC(=O)N2`, the INHIBITION stood at 27.5%.
In the case of `Cc1c(Br)c(C(F)(F)F)nn1C(C)C(=O)O` (stereo not given), the INHIBITION worked out at 8.49%.
On to `Cc1ncc2c(n1)CN(Cc1nc(-c3ccsc3)oc1C)CC2`, for which the INHIBITION worked out at -4.92%.
`c1ccc(CO[C@H]2CO[C@@]3(CCCN(Cc4cccnc4)C3)C2)nc1`: the INHIBITION is recorded as -17.1%.
Consider `Fc1cnc(N2CC[C@@H]3OC(COCc4cccnc4)CC[C@@H]32)nc1` (stereo not given in full), for which the INHIBITION came out at 37.8%.
In the case of `CC(C)c1noc(CCC(=O)NCC2CCC(C(N)=O)CC2)n1` (stereo not given), the INHIBITION is listed as -21.8%.
Then `COc1ccc2c(c1)C(=O)NC1(CC2)CCN(Cc2cccnc2)C1` (stereo not given), with 2.1%; and `COCC(=O)N1CC(c2n[nH]cc2C)C1`, with -41.1%.
Then `COc1c(C)cnc(CSc2nnc(NC3CC3)s2)c1C`, with 57.7%; and `CNC(=O)CN1CCc2c(CNc3nccs3)n[nH]c2C1`, with -4.88%.
On to `CCOc1ccc(Cl)c(C(=O)N2CCCSCC2)n1`, for which the INHIBITION is on record as 18.2%.
Regarding `CC(CC(=O)Nc1ncn(CC(=O)NCc2ccccc2)n1)C1CC1` (stereo not given), the INHIBITION is listed as 38.8%.
On to `CNC(=O)NC(=O)C(C)N(C)CCCc1cc(-c2ccccc2)no1` (stereo not given), for which the INHIBITION came out at -14.18%.
As to `Cc1ccccc1CN(C)C(C(N)=O)c1ccccc1` (stereo not given), the INHIBITION was 43.1%.
Turning to `Cn1cc(CN2C[C@@H]3COC[C@]3(CNC(=O)c3ccccc3)C2)cn1`, the INHIBITION was 30.3%.
On to `COCCN1CCC2(CC1)COc1ccccc1S(=O)(=O)N(C)C2`, for which the INHIBITION is -4.32%.
In the case of `COc1ccc(C)nc1NC(=O)Cc1c(C)nn(C)c1C` it was 41.6%; in that of `N#Cc1ncn(CCC(=O)Nc2cc(Cl)ccc2Cl)n1`, -22.1%; in that of `COCC(=O)NCCc1nc(N(C)C)ncc1-c1ccncc1`, 14.325%.
As to `CC(O)CN1CCC(CN(C)Cc2cccc(C(=O)N(C)C)c2)CC1` (stereo not given), the INHIBITION was 21.5%.
With `Cc1ncsc1CCC(=O)N(C)Cc1nc2ccccc2n1C`, the INHIBITION was found to be 14.6%.
Turning to `O=C(CN1CCCCC1Cn1cncn1)NCCOc1ccccc1` (stereo not given), the INHIBITION turned out to be 0.411%.
Then `O=C1NCCN1C1CCN(Cc2nc(-c3ccccc3)no2)CC1`, with 92.3%; and `COCC(=O)N1CCC2(CC1)CC(COC)N(c1ncccn1)C2` (stereo not given), with -6.23%; and `Cc1ccc(C(=O)NC2CCN(Cc3cccc4c3OCCO4)CC2)s1`, with 33.8%.
Regarding `CC[C@H](Cn1ncc2ccccc2c1=O)NC(=O)c1ccccn1`, the INHIBITION was 31.3%.
`Cc1ccccc1N1CCCN(C(=O)CC2CN(C(C)C)CCO2)CC1` (stereo not given): the INHIBITION is listed as 60.3%.
In the case of `Cn1nccc1C(=O)N1CCCC1c1[nH]ncc1C(N)=O` (stereo not given), the INHIBITION is listed as -31%.
As to `COc1cc2c(c(OC)c1OC)CCN(CCN1CCCCC1)CC2`, the INHIBITION worked out at 54.8%.
`CC(C)[C@@H]1CN(CCCOc2ccc(F)cc2)C[C@H]1NS(C)(=O)=O`: the INHIBITION was 54.5%.
Consider `CCN(c1ccccc1)S(=O)(=O)c1cc(C(=O)O)cc2c1CCC2`, for which the INHIBITION turned out to be 56.5%.
Take `CC(c1nc(-c2ccccc2)no1)N1CCc2c(ncn2C2CC2)C1` (stereo not given): the INHIBITION amounted to 78.3%.
In the case of `COCCCN1C(=O)CC[C@H]2CN(Cc3ccc4nonc4c3)CC[C@H]21`, the INHIBITION was found to be 53.4%.
Regarding `CCc1ocnc1C(=O)N1CCCC1c1noc(C)n1` (stereo not given), the INHIBITION is 5.07%.
As for `COc1ccc(C(=O)NC2CC2)c(OC2CCN(CCCSC)CC2)c1`, the INHIBITION is 60.3%.
Then `Cn1cnc2c1CCN(CCS(=O)(=O)c1ccccc1)C2`, with 24.4%.
For the molecule `CCc1nc(Cn2c(=O)n(C)c3ccccc32)no1`, the INHIBITION came out at 45.2%.
With `CCc1nc2c(NCC3COc4c(cccc4OC)C3)ncnc2o1` (stereo not given), the INHIBITION is listed as 55.4%.
In the case of `COCCN1CC(=O)N(C(C)C)C(C)(C)C1` it was -1.3%; in that of `Cc1cc(C)c2nc(C)cc(C(=O)NC(C)c3nnn[nH]3)c2c1` (stereo not given), 45.1%; in that of `c1cnc(N2CCC3(CCN(CC4CCOCC4)CC3)C2)nc1`, 5.67%.
Take `CN(C)c1cnnc(N2CCN(C(=O)CCC3CCCCC3)CC2)c1`: the INHIBITION was found to be 76.7%.
Then `O=C(Nc1ccccc1F)C1=NOC2(CCNCC2)C1`, with -18.5%.
